{"source": "paper PMC10668032", "about": "“Altered binding affinity of SIX1-Q177R correlates with enhanced WNT5A and WNT pathway effector expression in Wilms tumor”", "note": "Whole data set: some 33,000 sequences, median “e-score” near -0.05, cut for the highest 2% near 0.38. Only a selection was taken, and the highest values are over-represented in it overall.", "data": [{"target": "T1, SIX1-Q177R homeodomain (human, UniProt Q15475 108-198, Q177R)", "T1 sequence": "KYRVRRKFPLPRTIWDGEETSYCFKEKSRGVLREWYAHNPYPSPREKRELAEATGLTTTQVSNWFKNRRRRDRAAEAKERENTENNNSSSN", "experiment": "universal protein binding microarray; Universal all-10-mer PBM (8x60K, AMADID 030236), 300 nM GST-tagged protein, Alexa Fluor 488 anti-GST; buffer, salt, pH and temperature not stated (as in Berger); high values mean tight binding", "conditions": "protein: ivt; tags: N-terminal GST; dsDNA, one strand shown", "how_it_was_run": "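Duplicate protein binding microarrays (universal 'all 10-mer', 8×60K format) were incubated with GST-tagged homeodomains at 300 nM final concentration. Binding was quantified as 8-mer E-scores with the Universal PBM Analysis Suite.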", "units": {"binding signal": "E-score"}, "values": [{"sequence": "AGAAGGTG", "binding signal": "0.302 ± 0.0205"}, {"sequence": "CACTCCCA", "binding signal": "0.273 ± 0.0105"}, {"sequence": "CCAGGTAC", "binding signal": "0.2011 ± 0.000495"}, {"sequence": "GGCGTCAA", "binding signal": "0.177 ± 0.0347"}, {"sequence": "CACACATA", "binding signal": "0.15 ± 0.0738"}, {"sequence": "ATACCCTG", "binding signal": "0.31 ± 0.0148"}, {"sequence": "ACACTGCT", "binding signal": "0.339 ± 0.0327"}, {"sequence": "ACCCTATC", "binding signal": "0.17 ± 0.0179"}, {"sequence": "CACCGGCG", "binding signal": "0.244 ± 0.0186"}, {"sequence": "GGATACCA", "binding signal": "0.327 ± 0.00751"}, {"sequence": "GGGTGCAA", "binding signal": "0.261 ± 0.0357"}, {"sequence": "GGTGCCAA", "binding signal": "0.187 ± 0.0523"}, {"sequence": "GGTGCATA", "binding signal": "0.195 ± 0.0199"}, {"sequence": "CCTGCACC", "binding signal": "0.16 ± 0.00461"}, {"sequence": "GCGTACAC", "binding signal": "0.4123 ± 0.00366"}, {"sequence": "ATAAACAC", "binding signal": "0.365 ± 0.0198"}, {"sequence": "CGGAGTTA", "binding signal": "0.253 ± 0.0116"}, {"sequence": "CTGTACCC", "binding signal": "0.183 ± 0.0197"}, {"sequence": "ACCAGGCA", "binding signal": "0.151 ± 0.0134"}, {"sequence": "CACCATCC", "binding signal": "0.252 ± 0.00467"}, {"sequence": "CATACCCC", "binding signal": "0.205 ± 0.0264"}, {"sequence": "GCGACACA", "binding signal": "0.262 ± 0.0569"}, {"sequence": "GTACGCTA", "binding signal": "0.153 ± 0.0129"}, {"sequence": "ACACCACC", "binding signal": "0.4809 ± 0.000976"}, {"sequence": "GGGTATAA", "binding signal": "0.152 ± 0.0231"}, {"sequence": "GTACACGA", "binding signal": "0.4189 ± 0.00327"}, {"sequence": "GGGATACC", "binding signal": "0.341 ± 0.00451"}, {"sequence": "GGGGATCA", "binding signal": "0.275 ± 0.0112"}, {"sequence": "ACCGGTGC", "binding signal": "0.238 ± 0.0365"}, {"sequence": "GTGAACAC", "binding signal": "0.4118 ± 0.00099"}, {"sequence": "AGGTATCC", "binding signal": "0.344 ± 0.00693"}, {"sequence": "CAAACACA", "binding signal": "0.19 ± 0.0451"}, {"sequence": "GAACCCCC", "binding signal": "0.244 ± 0.0572"}, {"sequence": "CACCAAGG", "binding signal": "0.265 ± 0.0125"}, {"sequence": "GGGTTCAC", "binding signal": "0.184 ± 0.0552"}, {"sequence": "CCAGTGTA", "binding signal": "0.43 ± 0.0046"}, {"sequence": "TGCACCCA", "binding signal": "0.153 ± 0.0378"}, {"sequence": "GACCCCAC", "binding signal": "0.2185 ± 0.00167"}, {"sequence": "GGGGTAAC", "binding signal": "0.293 ± 0.0173"}, {"sequence": "AGGATACA", "binding signal": "0.159 ± 0.0108"}, {"sequence": "ACCCGTCT", "binding signal": "0.178 ± 0.0209"}, {"sequence": "CCTTATAA", "binding signal": "0.179 ± 0.0218"}, {"sequence": "AAGGTGTC", "binding signal": "0.4706 ± 0.00267"}, {"sequence": "GCTACCCC", "binding signal": "0.23 ± 0.0172"}, {"sequence": "AAACACGT", "binding signal": "0.307 ± 0.0183"}, {"sequence": "GTGTAGAA", "binding signal": "0.427 ± 0.0121"}, {"sequence": "ATACCTAG", "binding signal": "0.196 ± 0.0172"}, {"sequence": "AAACCCCC", "binding signal": "0.24 ± 0.0528"}, {"sequence": "ACCATGGT", "binding signal": "0.2 ± 0.05"}, {"sequence": "AAACACGA", "binding signal": "0.324 ± 0.0263"}, {"sequence": "CTAGATAC", "binding signal": "0.165 ± 0.0452"}, {"sequence": "CGAACACC", "binding signal": "0.4736 ± 0.00203"}, {"sequence": "CACGTCCC", "binding signal": "0.165 ± 0.0267"}, {"sequence": "AGGTGGTG", "binding signal": "0.287 ± 0.0143"}, {"sequence": "CCCCCTTC", "binding signal": "0.2098 ± 0.000417"}, {"sequence": "CACTTACC", "binding signal": "0.224 ± 0.032"}, {"sequence": "CTTCTACC", "binding signal": "0.203 ± 0.0258"}, {"sequence": "GCATAAAC", "binding signal": "0.184 ± 0.0176"}, {"sequence": "CTGGGGTA", "binding signal": "0.194 ± 0.0256"}, {"sequence": "AGAGTATC", "binding signal": "0.238 ± 0.0465"}, {"sequence": "ACCCGATC", "binding signal": "0.253 ± 0.057"}, {"sequence": "TGTCAAAA", "binding signal": "0.198 ± 0.0336"}, {"sequence": "CACACCAG", "binding signal": "0.416 ± 0.029"}, {"sequence": "ACTCACAC", "binding signal": "0.3 ± 0.0164"}, {"sequence": "GGTCGTAC", "binding signal": "0.224 ± 0.0297"}, {"sequence": "CTCCCCAA", "binding signal": "0.28 ± 0.0223"}, {"sequence": "TAATCACA", "binding signal": "0.213 ± 0.0222"}, {"sequence": "CGGAGTAA", "binding signal": "0.266 ± 0.0379"}, {"sequence": "GTAGTGTA", "binding signal": "0.427 ± 0.00906"}, {"sequence": "CACGTATA", "binding signal": "0.2103 ± 0.000226"}, {"sequence": "GGGAACCC", "binding signal": "0.184 ± 0.0515"}, {"sequence": "AGACACCA", "binding signal": "0.458 ± 0.0134"}, {"sequence": "ACAAGGGG", "binding signal": "0.185 ± 0.0199"}, {"sequence": "GGGTCATA", "binding signal": "0.237 ± 0.0329"}, {"sequence": "AGTACCCG", "binding signal": "0.154 ± 0.00938"}, {"sequence": "ACACGGAT", "binding signal": "0.392 ± 0.0346"}, {"sequence": "GGCACCGA", "binding signal": "0.175 ± 0.0275"}, {"sequence": "CCCCCGGG", "binding signal": "0.195 ± 0.00105"}, {"sequence": "ATTGATAC", "binding signal": "0.196 ± 0.00402"}, {"sequence": "GAAACACC", "binding signal": "0.4545 ± 0.000905"}, {"sequence": "GTGTAGCA", "binding signal": "0.425 ± 0.0131"}, {"sequence": "ATACACCA", "binding signal": "0.47 ± 0.0019"}, {"sequence": "GACACCGA", "binding signal": "0.486 ± 0.00613"}, {"sequence": "AGGGTATC", "binding signal": "0.363 ± 0.0101"}, {"sequence": "CACCGAAC", "binding signal": "0.335 ± 0.0128"}, {"sequence": "GCGTGTTA", "binding signal": "0.387 ± 0.0267"}, {"sequence": "GGAGTCCC", "binding signal": "0.171 ± 0.00561"}, {"sequence": "GACAGGGC", "binding signal": "0.162 ± 0.0431"}, {"sequence": "CACCATTC", "binding signal": "0.23 ± 0.0429"}, {"sequence": "GTGTGGTA", "binding signal": "0.265 ± 0.00181"}, {"sequence": "ATAACACG", "binding signal": "0.402 ± 0.0181"}, {"sequence": "GGGACACC", "binding signal": "0.478 ± 0.0106"}, {"sequence": "GCACCCCC", "binding signal": "0.311 ± 0.046"}, {"sequence": "AATACCCT", "binding signal": "0.171 ± 0.00453"}, {"sequence": "CACACGGA", "binding signal": "0.253 ± 0.0652"}, {"sequence": "CCCCCGAC", "binding signal": "0.272 ± 0.00679"}, {"sequence": "GTGAGCAC", "binding signal": "0.159 ± 0.0143"}, {"sequence": "CAAGTGTA", "binding signal": "0.392 ± 0.0272"}, {"sequence": "CGAGTATC", "binding signal": "0.158 ± 0.0391"}, {"sequence": "ACACTACG", "binding signal": "0.388 ± 0.00491"}, {"sequence": "ACCCAGTG", "binding signal": "0.21 ± 0.0315"}, {"sequence": "CACTCGGA", "binding signal": "0.177 ± 0.0507"}, {"sequence": "CTGTGTTC", "binding signal": "0.175 ± 0.0413"}, {"sequence": "ACACCGCC", "binding signal": "0.4737 ± 0.0034"}, {"sequence": "CGTGTATC", "binding signal": "0.39 ± 0.00909"}, {"sequence": "ACACTTCG", "binding signal": "0.327 ± 0.0333"}, {"sequence": "CACTAAAC", "binding signal": "0.195 ± 0.0243"}, {"sequence": "AACGTGTC", "binding signal": "0.3481 ± 0.00176"}, {"sequence": "CGGCACCA", "binding signal": "0.181 ± 0.0154"}, {"sequence": "CACCTGTA", "binding signal": "0.232 ± 0.0126"}]}]}
